Efflux pump inh – inhibitors of Candida antifungal efflux pumps expressed in yeast. S. cerevisiae Candida pump triplex, Nile Red efflux. inhibition, % at 10 µM. hit rate 0.44% among 330,000. AID 485275;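 active = plate passing quality check with inhibition over a set limit, or well fluorescence over plate mean plus 4 SD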;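 note: Nile Red retained in pooled yeast measured as flow cytometry median fluorescence; 0% = buffer negative control and 100% = Enniatin B positive control; higher means more Nile Red kept so more efflux inhibition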
PABP1 MLLE inh – blocks PAM2 peptide binding to the PABP1 MLLE domain. AID 588489. hit rate 0.36% among 360,000. inhibition, % at 20 µM. GST-MLLE / FITC-PAM2 fluorescence polarization; in the data active = inhibition above about 35%, passing the limit was not always enough;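 note: plate controls were DMSO wells with GST-MLLE for no effect and wells lacking GST-MLLE protein for full effect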
Target sequence (P11940 whole entry, looked up, the tested form may be a part): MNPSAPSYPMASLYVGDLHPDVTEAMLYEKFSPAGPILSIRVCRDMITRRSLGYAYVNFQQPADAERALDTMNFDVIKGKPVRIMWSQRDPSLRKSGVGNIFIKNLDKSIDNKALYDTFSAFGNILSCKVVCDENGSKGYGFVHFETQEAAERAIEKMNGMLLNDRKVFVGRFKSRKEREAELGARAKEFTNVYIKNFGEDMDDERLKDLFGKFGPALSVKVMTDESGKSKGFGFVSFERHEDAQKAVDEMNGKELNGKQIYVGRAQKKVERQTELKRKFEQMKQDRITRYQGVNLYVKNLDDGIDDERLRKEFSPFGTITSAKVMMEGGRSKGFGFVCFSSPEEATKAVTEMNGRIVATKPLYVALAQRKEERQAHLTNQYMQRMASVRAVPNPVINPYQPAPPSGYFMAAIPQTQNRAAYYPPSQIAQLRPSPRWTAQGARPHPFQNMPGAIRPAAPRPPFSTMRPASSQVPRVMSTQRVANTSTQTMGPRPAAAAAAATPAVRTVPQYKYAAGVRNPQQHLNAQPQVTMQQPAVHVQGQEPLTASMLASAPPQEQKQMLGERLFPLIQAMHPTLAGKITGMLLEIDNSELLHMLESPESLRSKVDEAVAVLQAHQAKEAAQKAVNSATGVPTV
eIF4H inh – inhibitors of RNA binding by human eIF4H; Q15056; eIF4H fluorescence polarization binding assay; inhibition, % at 35 µM; hit rate 0.94% among 290,000; AID 2012;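 note: calls also rest on retests at 20 µM and on dose response follow-up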
ALR H2O2 inh – human ALR oxidase inhibition via reduced H2O2; P55789; purified ALR, DTT oxidation, H2O2 HRP-luminol luminescence; inhibition, % (test concentration not listed); hit rate 3.8% among 290,000; AID 485317;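 active = mean replicate inhibition above about 79%, with every replicate also reaching it, limit read from the data; inconclusive = only one of the two criteria met; inactive = mean below limit and not every replicate reaching it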
PABP polyA inh – PABP-poly(A) binding inhibition; P11940; PABP-poly(A) RNA binding, fluorescence polarization; inhibition, % at 35 µM; hit rate 1% among 290,000; AID 2014;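 note: calls also rest on retests at 20 µM and on dose response follow-up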
UBC9 SUMO inh – inhibitors of human SUMOylation (UBC9); hit rate 0.36% among 290,000; P63279; AID 2006; HTRF SUMOylation assay, SAE1/SAE2 + UBC9, in vitro; inhibition, % at 35 µM; in the data active = inhibition above about 50%, passing the limit was not always enough; inconclusive = no clear call, values can overlap the other calls
* hit, by the source's call. Rows were chosen to be rich in hits. Some 4.7% of all compounds tested hit in one or more screens of this group. Unless noted, the rule behind the calls is not given here.

What do the screens show for `COc1cc(NC(=O)C(c2ccccc2)c2ccccc2)c(C(=O)O)cc1OC`?
Efflux pump inh: 1; PABP1 MLLE inh: 3; eIF4H inh: 1; ALR H2O2 inh: 92*; PABP polyA inh: 8; UBC9 SUMO inh: 2

How did O=C(CSC1=NCCN1)NC1CCCCCC1 do in these assays?
Efflux pump inh: 0; PABP1 MLLE inh: 18; eIF4H inh: -6; ALR H2O2 inh: 5; PABP polyA inh: 7; UBC9 SUMO inh: 12

How did CCOC(=O)C1CCN(C(=O)COC(=O)CSc2ccc([N+](=O)[O-])cc2)CC1 do in these assays?
Efflux pump inh: 0; PABP1 MLLE inh: 42*

How did COC(=O)CCN1CCC2CC1c1cc(N3CCCCC3)ccc12 (stereo not given) do in these assays?
PABP1 MLLE inh: -8

What do the screens show for `Cc1ccc(C2=NC3(CCCC3)N=C2SCC(=O)Nc2ccc3c(c2)OCCO3)cc1`?
Efflux pump inh: 0; PABP1 MLLE inh: 22; eIF4H inh: 7; ALR H2O2 inh: 99*; PABP polyA inh: 0; UBC9 SUMO inh: -9

Results for COc1cc(/C=N/NC(=O)c2nnn(-c3nonc3N)c2-c2cccs2)ccc1O ?
Efflux pump inh: 0; PABP1 MLLE inh: 3; eIF4H inh: -6; ALR H2O2 inh: 89*; PABP polyA inh: 0; UBC9 SUMO inh: 4

How did O=C(CSc1n[nH]c(-c2ccccc2)n1)c1ccccc1 do in these assays?
Efflux pump inh: 0; PABP1 MLLE inh: -11; eIF4H inh: 3; ALR H2O2 inh: 97*; PABP polyA inh: 23; UBC9 SUMO inh: 5

Results for Fc1ccc(NCc2nnc(SCc3nnc(-c4ccccc4)o3)n2Cc2ccccc2)cc1 ?
Efflux pump inh: 0; PABP1 MLLE inh: -57; eIF4H inh: 58*; PABP polyA inh: 35; UBC9 SUMO inh: 8

How did COc1ccc(N)c2c1C(=O)c1ccccc1C2=O do in these assays?
Efflux pump inh: 1; PABP1 MLLE inh: 10; eIF4H inh: 12; ALR H2O2 inh: -1; PABP polyA inh: 3; UBC9 SUMO inh: -69

Results for C[C@@H]1CN([C@H](C)CO)C(=O)CCCn2nncc2CO[C@H]1CN(C)CC1CC1 ?
PABP1 MLLE inh: -1

How did O=C(c1ccoc1)N1CCCC(N2CCN(c3ccc(F)cc3)CC2)C1 (stereo not given) do in these assays?
Efflux pump inh: 0; PABP1 MLLE inh: -13; eIF4H inh: -4; ALR H2O2 inh: 53; PABP polyA inh: 0; UBC9 SUMO inh: 7

Results for O=c1[nH]c2ccc([N+](=O)[O-])cc2nc1/C=C(\O)c1ccccc1 ?
Efflux pump inh: 0; PABP1 MLLE inh: 35; eIF4H inh: -5; ALR H2O2 inh: 5; PABP polyA inh: 4; UBC9 SUMO inh: 36

How did CCS(=O)(=O)c1nc2ccccc2n1Cc1ccccn1 do in these assays?
Efflux pump inh: 0; PABP1 MLLE inh: 6; eIF4H inh: -7; ALR H2O2 inh: -4; PABP polyA inh: -11; UBC9 SUMO inh: -1

Results for COc1ccc(OCC(=O)NC(=S)Nc2ccc(S(=O)(=O)Nc3cc(OC)nc(OC)n3)cc2)cc1 ?
Efflux pump inh: 0; PABP1 MLLE inh: 49*; eIF4H inh: -4; PABP polyA inh: 3; UBC9 SUMO inh: 7

How did COC(=O)c1ccc(NC(=O)c2ccc(F)cc2)o1 do in these assays?
Efflux pump inh: 0; PABP1 MLLE inh: -7; eIF4H inh: -1; ALR H2O2 inh: 27; PABP polyA inh: 1; UBC9 SUMO inh: -14

Results for Fc1cccc(Cl)c1-c1nnc2ccc3ccccc3n12 ?
Efflux pump inh: 0; PABP1 MLLE inh: -3; eIF4H inh: 2; ALR H2O2 inh: 98*; PABP polyA inh: 7; UBC9 SUMO inh: 16

Results for S=c1[nH]nc(-c2cc3c(s2)-c2ccccc2CC3)o1 ?
Efflux pump inh: 0; PABP1 MLLE inh: 11; eIF4H inh: -1; ALR H2O2 inh: 97*; PABP polyA inh: 6; UBC9 SUMO inh: 37

Results for COc1cc(C=C2C(=O)c3ccccc3C2=O)ccc1O ?
Efflux pump inh: 0; PABP1 MLLE inh: -3; eIF4H inh: -14; ALR H2O2 inh: 60; PABP polyA inh: -5; UBC9 SUMO inh: 15

Assay outcomes as filed in PubChem.
